# Laboratory results: PubChem BioAssay
# Activity calls are given as the source filed them. Unless noted, no stated cut-off is given here; in the data, active means inhibition above about 80%; inactive means the rest.
# Experiments:
# [1] = growth inhibition, single agent or in combination, cell-based, chromothripsis tumors, cisplatin or BGB combos (AID 1671449); conditions: LFS_MB_P medulloblastoma cells;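 further: cells exposed for 96 hours; 0% = vehicle DMSO and 100% = killing by high DMSO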
# [2] = growth inhibition, single agent and combos, cell-based, chromothripsis tumors, cisplatin or BGB combos (AID 1671450); conditions: HDN33 neuroblastoma cells, stronger effect = higher value;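 further: cells exposed to compound for four days; 0% = vehicle DMSO and 100% = cell killing by high DMSO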
# [3] = growth inhibition, single agents and combos, ICB984, cell-based, cisplatin or BGB combos, synergistic combos for chromothripsis tumors (AID 1671451; call rule not given here;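 further: cells exposed for 96 hours before readout; 0% = vehicle DMSO and 100% = killing by high DMSO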); conditions: ICB984 medulloblastoma cells, drug combinations, stronger effect = higher value
# [4] = growth inhibition, single agents and combos, LFS_MB_1R, cell-based, cisplatin or BGB combos, synergistic combos for chromothripsis tumors (AID 1671452); conditions: LFS_MB_1R medulloblastoma cells, stronger effect = higher value;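 further: cells exposed for 96 hours before readout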
# [5] = growth inhibition, single agents and combos, HTB85, cell-based, BGB or cisplatin IC20 combos, synergistic combos for chromothripsis tumors (AID 1671453); conditions: HTB85 osteosarcoma cells, drug combinations, stronger effect = higher value;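 further: cells exposed for 96 hours before readout; 0% = vehicle DMSO and 100% = high DMSO killing control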
# [6] = growth inhibition, single agents and combos, CRL2098, cell-based, BGB or cisplatin IC20 combos, synergistic combos for chromothripsis tumors (AID 1671454); conditions: CRL2098 osteosarcoma cells, drug combinations, stronger effect = higher value;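 further: cells exposed for 96 h before readout; 0% = vehicle DMSO and 100% = killing by high DMSO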
# [7] = growth inhibition, single agents and combos, HD-MB03, cell-based, BGB or cisplatin IC20 combos, synergistic combos for chromothripsis tumors (AID 1671455; in the data active means inhibition above about 83%;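 further: 0% = vehicle DMSO and 100% = high DMSO as cytotoxic control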); conditions: HD-MB03 medulloblastoma cells, stronger effect = higher value
# [8] = growth inhibition, single agents and combos, UWB1.289, cell-based, BGB or cisplatin combos, synergistic combos for chromothripsis tumors (AID 1671456); conditions: UWB1.289 ovarian carcinoma cells, stronger effect = higher value;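 further: cells exposed to compound for four days; 0% = vehicle DMSO and 100% = killing by high DMSO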
# [9] = growth inhibition, single agents and combos, LFS_MB_2R, cell-based, cisplatin combos, synergistic combos for chromothripsis tumors (AID 1671457); conditions: LFS_MB_2R medulloblastoma cells, stronger effect = higher value;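 further: cells exposed to compound for four days before readout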
# [10] = growth inhibition, MDA-MB-436, cell-based, BGB or cisplatin combos, synergistic combos for chromothripsis tumors (AID 1671458; call rule not given here;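 further: cells exposed for 96 hours; 0% = vehicle DMSO and 100% = killing by high DMSO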); conditions: MDA-MB-436 breast carcinoma growth inhibition, drug combinations, stronger effect = higher value
# [11] = UWB1.289_BRCA1 ovarian cancer growth, cell-based, BGB or cisplatin combinations (AID 1671459); conditions: UWB1.289 BRCA1 ovarian carcinoma, drug combinations, stronger effect = higher value
# [12] = drug combination toxicity in non-malignant astrocytes – cell-based, BGB or cisplatin IC20 combos, cytotoxicity control for chromothriptic childhood tumor combination screen (AID 1671460); conditions: Human astrocytes, viability inhibition, drug combinations, at 0.5 µM, stronger effect = higher value;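 further: cells exposed to compounds for 96 hours before viability readout; 0% = vehicle and 100% = killing control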
# [13] = BT084 cell growth, single and combined drugs, ICGC_MB145, cisplatin and BGB IC40 combos (AID 1671461); conditions: BT084 medulloblastoma cells, drug combinations, stronger effect = higher value;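 further: cells exposed to drugs for 96 hours; 0% = vehicle DMSO and 100% = high DMSO full killing control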
# [14] = RCMB18 cell growth, single agent and combined, cisplatin and BGB IC40 combos (AID 1671462); conditions: RCMB18 medulloblastoma cells, stronger effect = higher value;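 further: cells exposed to compound for four days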
# [15] = CRL1545 cell growth, single agent and combined, cisplatin and BGB IC20 combos (AID 1671464); conditions: CRL1545 osteosarcoma cells, stronger effect = higher value;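 further: cells exposed to compound for 96 hours before readout; 0% = vehicle DMSO and 100% = high DMSO killing control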
# [16] = at 0.5 µM, stronger effect = higher value
# [17] = measured here: combination with BGB IC20, at 0.005 µM
# [18] = measured here: combination with BGB IC40, at 0.005 µM
# [19] = measured here: combination with BGB IC40, at 0.05 µM
# [20] = measured here: combination with cisplatin, at 0.5 µM, stronger effect = higher value
# [21] = measured here: combination with cisplatin, at 5 µM, stronger effect = higher value
# [22] = measured here: with BGB IC20 combination, at 0.5 µM
# [23] = measured here: with cisplatin IC20 combination, at 0.5 µM
# [24] = measured here: 5 uM single agent, at 5 µM
# [25] = measured here: combination with cisplatin, at 0.5 µM
# [26] = measured here: combination with cisplatin, at 5 µM
# [27] = measured here: with BGB IC20, at 0.5 µM
# [28] = measured here: with BGB IC20, at 5 µM
# [29] = measured here: with cisplatin IC20, at 0.5 µM
# [30] = measured here: with cisplatin IC20, at 5 µM
# [31] = measured here: combination with BGB at IC20, at 0.5 µM
# [32] = measured here: combination with cisplatin at IC20, at 0.5 µM
# [33] = measured here: combo with BGB at IC20, at 0.5 µM
# [34] = measured here: combo with cisplatin at IC20, at 0.5 µM
# [35] = measured here: inhibition with BGB combination, at 0.05 µM
# [36] = measured here: inhibition with cisplatin combination, at 0.05 µM
# [37] = measured here: BGB combination, at 0.5 µM
# [38] = measured here: BGB combination, at 5 µM
# [39] = measured here: cisplatin combination, at 0.5 µM
# [40] = measured here: cisplatin combination, at 5 µM
# [41] = BGB combination, concentration series, at 5 µM
# [42] = cisplatin combination, concentration series, at 5 µM
# [43] = measured here: combo with BGB IC20
# [44] = measured here: combo with cisplatin IC20
# [45] = cisplatin combination, at 0.5 µM
# [46] = measured here: BGB IC40 combination 0.05 uM, at 0.05 µM
# [47] = measured here: BGB IC40 combination, at 0.05 µM
compound,measurement,setting,value
CCC(C)C(=O)OC1CC(C)C=C2C=CC(C)C(CCC3CC(O)CC(=O)O3)C21 (stereo unspecified),inhibition,[1]; [16],-40.1% (inactive)
same,inhibition,[1]; [17],-11.8%
same,inhibition,[1]; [18],-21.9%
same,inhibition,[1]; [19],-1.78%
same,inhibition,[1]; [20],-46.1%
same,inhibition,[1]; [21],-44.5%
same,inhibition,"[2]; BGB combo, at 5 µM",63.1%
same,inhibition,[2]; at 0.5 µM,21.8% (inactive)
same,inhibition,"[2]; cisplatin combo, at 5 µM",52.4%
same,inhibition,[2]; [22],26.6%
same,inhibition,[2]; [23],11.5%
same,inhibition,"[2]; single agent, at 5 µM",65.1%
same,inhibition,"[3]; BGB IC20 combo, at 0.005 µM",0.285%
same,inhibition,"[3]; BGB IC40 combo, at 0.005 µM",16.8%
same,inhibition,"[3]; BGB IC40 combo, at 0.05 µM",20.5%
same,inhibition,[3]; at 0.5 µM,-5.66% (inactive)
same,inhibition,"[3]; cisplatin combo, at 0.05 µM",20.5%
same,inhibition,"[3]; cisplatin combo, at 0.5 µM",-11.6%
same,inhibition,"[3]; cisplatin combo, at 5 µM",-5.67%
same,inhibition,[3]; [24],-12.3%
same,inhibition,[4]; at 0.5 µM,22% (inactive)
same,inhibition,[4]; [19],-11%
same,inhibition,[4]; [25],12.3%
same,inhibition,[4]; [26],12%
same,inhibition,[5]; at 0.5 µM,-1.62% (inactive)
same,inhibition,[5]; [27],-18.6%
same,inhibition,[5]; [28],74.3%
same,inhibition,[5]; [29],-1.27%
same,inhibition,[5]; [30],74.6%
same,inhibition,"[5]; single agent, at 5 µM",73.5%
same,inhibition,[6]; at 0.5 µM,-29.5% (inactive)
same,inhibition,[6]; [31],-33%
same,inhibition,[6]; [32],-19.4%
same,inhibition,[7]; at 0.5 µM,30.1% (inactive)
same,inhibition,[7]; [33],26.5%
same,inhibition,[7]; [34],26.8%
same,inhibition,[8]; at 0.5 µM,5.25% (inactive)
same,inhibition,[8]; [35],-16.1%
same,inhibition,[8]; [36],5.33%
same,inhibition,[9]; at 0.5 µM,-20.3% (inactive)
same,inhibition,[9]; [25],-23.3%
same,inhibition,[9]; [26],-7.2%
same,inhibition,[10]; at 0.5 µM,-16.4% (inactive)
same,inhibition,[10]; [37],-18.4%
same,inhibition,[10]; [38],-6.45%
same,inhibition,[10]; [39],-23%
same,inhibition,[10]; [40],8.95%
same,inhibition,[11]; [41],23.4%
same,inhibition,[11]; at 0.5 µM,3.85% (inactive)
same,inhibition,[11]; [42],29.3%
same,inhibition,[12],-9.68% (inactive)
same,inhibition,[12]; [43],-8.02%
same,inhibition,[12]; [44],-11.2%
same,inhibition,[13]; at 0.5 µM,6.42% (inactive)
same,inhibition,[13]; [45],24.4%
same,inhibition,"[13]; cisplatin combination, at 5 µM",33.2%
same,inhibition,[13]; [46],4.47%
same,inhibition,"[13]; single agent, at 5 µM",25.9%
same,inhibition,[14]; at 0.5 µM,1.38% (inactive)
same,inhibition,"[14]; cisplatin combo, at 5 µM",4.72%
same,inhibition,[14]; [47],-3.68%
same,inhibition,[14]; [25],2.71%
same,inhibition,"[14]; single agent, at 5 µM",8.59%
same,inhibition,[15]; at 0.5 µM,4.53% (inactive)
same,inhibition,[15]; [22],12.6%
same,inhibition,[15]; [23],0.492%
same,inhibition,"[15]; single agent, at 0.05 µM",-12.7%
same,inhibition,"[15]; single agent, at 5 µM",11.3%
O=c1cc(-c2ccc(O)cc2)[nH]c(=S)[nH]1,inhibition,[1]; [16],85.3% (active)
same,inhibition,[1]; [17],-1.36%
same,inhibition,[1]; [18],-7.24%
same,inhibition,[1]; [19],-1.51%
same,inhibition,[1]; [20],79.3%
same,inhibition,[1]; [21],3.08%
same,inhibition,"[2]; BGB combo, at 5 µM",-16.4%
same,inhibition,[2]; at 0.5 µM,-17.1% (inactive)
same,inhibition,"[2]; cisplatin combo, at 5 µM",-30.3%
same,inhibition,[2]; [22],-22.1%
same,inhibition,[2]; [23],-12.8%
same,inhibition,"[2]; single agent, at 5 µM",-27.7%
same,inhibition,"[3]; BGB IC20 combo, at 0.005 µM",-9.88%
same,inhibition,"[3]; BGB IC40 combo, at 0.005 µM",-25.6%
same,inhibition,"[3]; BGB IC40 combo, at 0.05 µM",-24.8%
same,inhibition,[3]; at 0.5 µM,-27.2% (inactive)
same,inhibition,"[3]; cisplatin combo, at 0.05 µM",-31.2%
same,inhibition,"[3]; cisplatin combo, at 0.5 µM",-50.4%
same,inhibition,"[3]; cisplatin combo, at 5 µM",-7.23%
same,inhibition,[3]; [24],-15.4%
same,inhibition,[4]; at 0.5 µM,-1.38% (inactive)
same,inhibition,[4]; [19],-3.87%
same,inhibition,[4]; [25],-24.1%
same,inhibition,[4]; [26],1.81%
same,inhibition,[5]; at 0.5 µM,-22.5% (inactive)
same,inhibition,[5]; [27],-21.9%
same,inhibition,[5]; [28],-6.6%
same,inhibition,[5]; [29],-20.1%
same,inhibition,[5]; [30],14%
same,inhibition,"[5]; single agent, at 5 µM",-1.02%
same,inhibition,[6]; at 0.5 µM,-53% (inactive)
same,inhibition,[6]; [31],-28.7%
same,inhibition,[6]; [32],-91.5%
same,inhibition,[7]; at 0.5 µM,-13.4% (inactive)
same,inhibition,[7]; [33],-10.4%
same,inhibition,[7]; [34],-24.5%
same,inhibition,[8]; at 0.5 µM,-11.6% (inactive)
same,inhibition,[8]; [35],-5.24%
same,inhibition,[8]; [36],-19.2%
same,inhibition,[9]; at 0.5 µM,-8.7% (inactive)
same,inhibition,[9]; [25],-16.1%
same,inhibition,[9]; [26],-5.06%
same,inhibition,[10]; at 0.5 µM,-9.32% (inactive)
same,inhibition,[10]; [37],-13.5%
same,inhibition,[10]; [38],-8.05%
same,inhibition,[10]; [39],-15.9%
same,inhibition,[10]; [40],-5.07%
same,inhibition,[11]; [41],-21.3%
same,inhibition,[11]; at 0.5 µM,-19.2% (inactive)
same,inhibition,[11]; [42],2.65%
same,inhibition,[12],-9.33% (inactive)
same,inhibition,[12]; [43],-17.6%
same,inhibition,[12]; [44],-15.4%
same,inhibition,[13]; at 0.5 µM,6.07% (inactive)
same,inhibition,[13]; [45],-1.5%
same,inhibition,"[13]; cisplatin combination, at 5 µM",-121%
same,inhibition,[13]; [46],27.5%
same,inhibition,"[13]; single agent, at 5 µM",15.9%
same,inhibition,[14]; at 0.5 µM,-1.5% (inactive)
same,inhibition,"[14]; cisplatin combo, at 5 µM",-3.95%
same,inhibition,[14]; [47],-13.5%
same,inhibition,[14]; [25],-10.5%
same,inhibition,"[14]; single agent, at 5 µM",21.7%
same,inhibition,[15]; at 0.5 µM,-18.8% (inactive)
same,inhibition,[15]; [22],-19.4%
same,inhibition,[15]; [23],-20.3%
same,inhibition,"[15]; single agent, at 0.05 µM",0.873%
same,inhibition,"[15]; single agent, at 5 µM",-68.2%
